Measured values as given in PubChem BioAssay (EPA / NIEHS).
Activity calls are given as the source filed them. Rule for the calls: active = hit-call score of the fitted dose curve at least 0.9, where 1 is the maximum; inactive = score below 0.9.

Key:
[1] = ATG_CRE_CIS: Attagene CIS-FACTORIAL HepG2 Assay for human cAMP Responsive Element (CRE) binding protein 3 (AID 2282926); settings: HepG2 CRE cis-reporter, Attagene multiplexed mRNA; actives raise or lower the signal
Procedure, shortened: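 Cells carrying cis-regulated reporter constructs respond through their own endogenous factors. After 24 h treatment, RNA is reverse-transcribed, amplified, labelled and sized by capillary electrophoresis; up- and down-regulation are both scored against vehicle.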

[2] = ATG_CMV_CIS: Attagene CIS-FACTORIAL HepG2 Assay for human CMV (Internal Marker) (AID 2282928); settings: HepG2 CMV promoter reporter, transcription factor profiling; actives raise or lower the signal;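 note: endpoint acts as a background internal control marker rather than a target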
Procedure, shortened: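 Readout: fluorescent reporter cDNA fragments separated by capillary electrophoresis after RT-PCR and HpaI cut. Cells: HepG2 carrying transfected cis-promoter reporter constructs, dosed 24 h. Endpoint serves as background internal-marker control, fit bidirectionally versus DMSO.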

[3] = ATG_DR4_LXR_CIS: Attagene CIS-FACTORIAL HepG2 Assay for human Liver X Receptor (LXR), DR4 submotif (AID 2282929); settings: HepG2 Attagene DR4 cis-reporter, mRNA transcription; actives raise or lower the signal
Procedure, shortened: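 Cells were transfected with multiple reporter transcription units, exposed to chemicals for 24 hours, then lysed for RNA. Reporter mRNA induction was measured by RT-PCR with capillary electrophoresis detection and fitted in both directions relative to DMSO.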

[4] = target: Aryl hydrocarbon receptor (Homo sapiens) (UniProt P35869); assay: ATG_Ahr_CIS: Attagene CIS-FACTORIAL HepG2 Assay for human Aryl Hydrocarbon Receptor (Ahr) (AID 2282930); settings: HepG2 AhR cis-factorial reporter transcription; actives raise or lower the signal
Procedure, shortened: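 Following 24 h of chemical dosing, transfected HepG2 liver cells with cis-driven reporter units were lysed for RNA; reporter mRNA was quantified via RT-PCR and capillary electrophoresis, and responses fitted bidirectionally from DMSO.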

[5] = ATG_AP_1_CIS: Attagene CIS-FACTORIAL HepG2 Assay for human Activator Protein 1 (AP-1) (AID 2282931); settings: HepG2 Attagene cis-factorial AP-1 reporter mRNA; actives raise or lower the signal
Procedure, shortened: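 Endogenous transcription-factor activity in human HepG2 liver cells is read through a cis-promoter reporter transcript, sampled 24 h after dosing. Detection uses RT-PCR with capillary electrophoresis; values come from bidirectional fitting relative to DMSO.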

[6] = ATG_BRE_CIS: Attagene CIS-FACTORIAL HepG2 Assay for human Bone Morphogenetic Protein (BMP) Response Element (BRE) (AID 2282933); settings: HepG2 BMP response element reporter, Attagene transcription factor profiling; actives raise or lower the signal
Procedure, shortened: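 Transient MRTU transfection of human HepG2 liver cells; 24 h compound treatment; total RNA isolated, reverse-transcribed, PCR-amplified, 6-FAM labelled, HpaI-cut, capillary electrophoresis. DMSO = negative control/baseline, bidirectional fit.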

[7] = target: Retinoic acid receptor alpha (Homo sapiens) (UniProt P10276); assay: ATG_DR5_RAR_CIS: Attagene CIS-FACTORIAL HepG2 Assay for human Retinoic Acid Receptor Alpha (RARE), DR5 submotif (AID 2282934); settings: HepG2 Attagene cis-factorial RARE DR5 reporter, mRNA; actives raise or lower the signal;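 for AC50: reporter responds to endogenous RAR alpha beta and gamma in HepG2 not RARA alone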
Procedure, shortened: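 Transfected HepG2 reporter cells are exposed to chemicals for 24 h. Then RNA is extracted and the DR5 element reporter transcript is measured by RT-PCR and capillary electrophoresis, with bidirectional curve fitting relative to DMSO.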

[8] = target: Transcription factor E2F1 (Homo sapiens) (UniProt Q01094); assay: ATG_E2F_CIS: Attagene CIS-FACTORIAL HepG2 Assay for human E2F Transcription Factor 1 (AID 2282935); settings: HepG2 Attagene cis-reporter, E2F reporter RNA transcripts; actives raise or lower the signal
Procedure, shortened: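 First, HepG2 cells were transfected with reporter transcription units. Next, they were dosed for 24 h. Then RNA was isolated, converted to cDNA, PCR-amplified, FAM-labeled, HpaI-digested and analyzed by capillary electrophoresis.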

[9] = target: CCAAT/enhancer-binding protein beta (Homo sapiens) (UniProt P17676); assay: ATG_C_EBP_CIS: Attagene CIS-FACTORIAL HepG2 Assay for human CCAAT/Enhancer Binding Protein (C/EBP) beta (AID 2282927); settings: HepG2 Attagene cis-factorial transcription factor reporter; actives raise or lower the signal
Procedure, shortened: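 Chemical-treated HepG2 cells (24 h) bearing cis-regulated reporter constructs were processed for total RNA, then reverse transcription, PCR amplification, fluorescent primer extension and fragment analysis; gain- and loss-of-signal were fitted against DMSO.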

[10] = ATG_AP_2_CIS: Attagene CIS-FACTORIAL HepG2 Assay for human Activator Protein 2 (AP-2) (AID 2282932); settings: HepG2 AP-2 cis-reporter, Attagene transcription factor profiling; actives raise or lower the signal
Procedure, shortened: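 Cells (HepG2) transfected with promoter-driven reporter constructs, treated 24 h. Total RNA reverse-transcribed, reporter cDNA PCR-amplified, FAM-labelled by primer extension, digested, resolved by capillary electrophoresis. Activity fitted both directions versus DMSO.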

Measured: AC50

Retinoic acid receptor alpha (Homo sapiens), sequence (P10276 whole entry, looked up): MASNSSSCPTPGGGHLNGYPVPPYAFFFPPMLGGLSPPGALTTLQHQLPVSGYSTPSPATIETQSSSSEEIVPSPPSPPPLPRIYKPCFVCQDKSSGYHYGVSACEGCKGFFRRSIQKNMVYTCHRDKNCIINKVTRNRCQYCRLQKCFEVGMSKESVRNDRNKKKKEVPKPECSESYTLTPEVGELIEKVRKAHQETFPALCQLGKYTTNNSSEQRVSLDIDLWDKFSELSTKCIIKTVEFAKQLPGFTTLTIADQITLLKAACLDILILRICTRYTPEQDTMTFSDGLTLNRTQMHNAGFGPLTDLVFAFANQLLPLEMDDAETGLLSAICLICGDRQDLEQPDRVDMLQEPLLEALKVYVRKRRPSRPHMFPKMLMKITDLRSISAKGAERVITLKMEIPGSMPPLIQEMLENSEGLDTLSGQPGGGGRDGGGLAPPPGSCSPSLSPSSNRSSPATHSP
Transcription factor E2F1 (Homo sapiens), sequence (Q01094 whole entry, looked up): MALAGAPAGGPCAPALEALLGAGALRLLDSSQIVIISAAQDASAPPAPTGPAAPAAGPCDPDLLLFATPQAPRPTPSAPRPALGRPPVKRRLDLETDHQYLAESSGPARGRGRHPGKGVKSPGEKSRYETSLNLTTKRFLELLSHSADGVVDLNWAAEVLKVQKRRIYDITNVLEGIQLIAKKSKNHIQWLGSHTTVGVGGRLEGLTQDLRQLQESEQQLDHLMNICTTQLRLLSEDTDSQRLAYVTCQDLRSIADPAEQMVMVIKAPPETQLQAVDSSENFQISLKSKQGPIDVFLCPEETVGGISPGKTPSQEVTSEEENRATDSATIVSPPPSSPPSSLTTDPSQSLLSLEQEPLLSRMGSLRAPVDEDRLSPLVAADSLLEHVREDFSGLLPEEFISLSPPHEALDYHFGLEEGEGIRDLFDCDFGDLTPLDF
Aryl hydrocarbon receptor (Homo sapiens), sequence (P35869 whole entry, looked up): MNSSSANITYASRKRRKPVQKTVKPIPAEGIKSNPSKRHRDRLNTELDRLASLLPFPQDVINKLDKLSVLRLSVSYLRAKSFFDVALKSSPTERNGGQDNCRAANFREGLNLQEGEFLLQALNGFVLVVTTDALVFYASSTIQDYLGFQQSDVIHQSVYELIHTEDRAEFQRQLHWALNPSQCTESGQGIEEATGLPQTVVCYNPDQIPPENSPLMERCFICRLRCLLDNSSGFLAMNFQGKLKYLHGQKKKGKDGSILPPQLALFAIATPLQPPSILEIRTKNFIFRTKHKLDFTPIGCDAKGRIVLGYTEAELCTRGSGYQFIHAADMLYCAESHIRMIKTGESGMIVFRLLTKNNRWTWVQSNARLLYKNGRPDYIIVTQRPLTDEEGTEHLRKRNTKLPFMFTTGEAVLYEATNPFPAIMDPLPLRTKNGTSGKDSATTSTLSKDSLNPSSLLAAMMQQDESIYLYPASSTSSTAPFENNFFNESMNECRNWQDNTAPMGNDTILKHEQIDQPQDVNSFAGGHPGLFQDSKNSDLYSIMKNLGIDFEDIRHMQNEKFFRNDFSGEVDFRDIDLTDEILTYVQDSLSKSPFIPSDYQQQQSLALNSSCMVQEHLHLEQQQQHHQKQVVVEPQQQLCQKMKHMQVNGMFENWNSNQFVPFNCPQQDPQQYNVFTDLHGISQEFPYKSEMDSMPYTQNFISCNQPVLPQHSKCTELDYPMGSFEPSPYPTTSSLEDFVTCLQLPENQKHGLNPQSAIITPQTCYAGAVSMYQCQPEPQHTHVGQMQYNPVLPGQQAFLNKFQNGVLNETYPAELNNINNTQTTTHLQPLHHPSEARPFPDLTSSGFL
CCAAT/enhancer-binding protein beta (Homo sapiens), sequence (P17676 whole entry, looked up, the tested form may be a part): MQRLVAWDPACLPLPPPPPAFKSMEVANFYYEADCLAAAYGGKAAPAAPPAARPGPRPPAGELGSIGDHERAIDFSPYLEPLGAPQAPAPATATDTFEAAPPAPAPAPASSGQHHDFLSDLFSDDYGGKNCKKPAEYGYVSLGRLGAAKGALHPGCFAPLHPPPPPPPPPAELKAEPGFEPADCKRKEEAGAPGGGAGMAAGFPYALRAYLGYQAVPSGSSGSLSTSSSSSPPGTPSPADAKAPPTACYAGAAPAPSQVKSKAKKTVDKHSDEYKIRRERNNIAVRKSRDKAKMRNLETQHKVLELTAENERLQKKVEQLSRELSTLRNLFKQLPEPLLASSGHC

O=P(O)(O)Oc1ccccc1
inactive: [1] | [2] | [3] | [4] | [5] | [6] | [7] | [8]

CCC(CC)C(=O)O
inactive: [1] | [9] | [4] | [5] | [10] | [6] | [7]

CCCCCC/C=C/C=O
inactive: [1] | [9] | [4] | [5] | [10] | [6] | [7] | [8]

CC1(C)S[C@@H]2[C@H](NC(=O)COc3ccccc3)C(=O)N2[C@H]1C(=O)O
inactive: [1] | [3] | [4] | [5] | [10] | [6] | [7] | [8]

CCCCCCCCCCCSCC(=O)O
active: [3] 48.8 µM | [7] 2.13 µM
inactive: [1] | [2] | [4] | [10] | [8]

OC1CCCC1
inactive: [1] | [2] | [4] | [5] | [10] | [6] | [7] | [8]

O=c1cc(-c2ccccc2)oc2ccccc12
active: [2] 27.7 µM | [4] 7.62 µM | [10] 26.3 µM
inactive: [1] | [5] | [7] | [8]

COCCOCCOCCOCCOC
inactive: [1] | [2] | [3] | [4] | [5] | [10] | [6] | [7] | [8]

Cn1c([N+](=O)[O-])cnc1COC(N)=O
inactive: [1] | [2] | [3] | [4] | [5] | [10] | [6] | [7] | [8]

O=c1c2ccccc2nnn1CCl
inactive: [1] | [9] | [4] | [5] | [10] | [6] | [7] | [8]

CCN(CCO)c1cccc(C)c1
inactive: [1] | [2] | [3] | [5] | [6] | [7] | [8]
active: [4] 55 µM

[Cl][In]([Cl])[Cl]
inactive: [1] | [2] | [3] | [4] | [5] | [10] | [6] | [7] | [8]

C=CCOCC(O)CCl (stereo unspecified)
inactive: [1] | [9] | [4] | [5] | [10] | [6] | [7] | [8]

Cc1cc(=O)n(-c2ccccc2)n1C
inactive: [1] | [2] | [3] | [4] | [5] | [10] | [6] | [7] | [8]

CC(C)(Oc1ccc(C2CC2(Cl)Cl)cc1)C(=O)O (stereo unspecified)
inactive: [1] | [9] | [4] | [5] | [10] | [6] | [7] | [8]

NC(=O)N=NC(N)=O
inactive: [1] | [2] | [3] | [4] | [7] | [8]

CCC(C)OC(=O)c1ccc(O)cc1 (stereo unspecified)
inactive: [1] | [3] | [4] | [5] | [10] | [6] | [7] | [8]

CC(=O)Oc1ccc(C)cc1
inactive: [1] | [2] | [3] | [4] | [5] | [6] | [7] | [8]

CCC(C)(C)C1CCCCC1OC(C)=O (stereo unspecified)
inactive: [1] | [3] | [4] | [10] | [6] | [7] | [8]
active: [5] 158 µM

CCCCCCCC[N+](C)(CCCCCCCC)CCCCCCCC
inactive: [1] | [2] | [3] | [4] | [5] | [10] | [6] | [7] | [8]

c1cc(N(CC2CO2)CC2CO2)ccc1OCC1CO1 (stereo unspecified)
inactive: [4] | [5] | [6] | [8]
active: [1] 12.6 µM | [2] 91.5 µM | [3] 6.98 µM | [10] 25.8 µM | [7] 83.1 µM

CC[C@H]1OC(=O)[C@H](C)[C@@H](O[C@H]2C[C@@](C)(OC)[C@@H](O)[C@H](C)O2)[C@H](C)[C@@H](O[C@@H]2O[C@H](C)C[C@H](N(C)C)[C@H]2O)[C@](C)(O)C[C@@H](C)C(=NOCOCCOC)[C@H](C)[C@@H](O)[C@]1(C)O
inactive: [1] | [2] | [3] | [4] | [10] | [6] | [7] | [8]

C=CCCCCCCCCC(=O)OCCCC
inactive: [1] | [2] | [3] | [4] | [7] | [8]

CCCCCCC(O)CO (stereo unspecified)
inactive: [1] | [2] | [3] | [4] | [5] | [10] | [6] | [7] | [8]

CC(C)=CC1CC(C)CCO1 (stereo unspecified)
inactive: [1] | [2] | [4] | [5] | [10] | [6] | [7] | [8]

C1=Cc2ccccc2C1
inactive: [1] | [2] | [3] | [5] | [10] | [6] | [7] | [8]
active: [4] 5.55 µM

O=S(=O)(Oc1ccc(Cl)cc1Cl)c1ccccc1
inactive: [1] | [4] | [5] | [10] | [7] | [8]
active: [2] 46.7 µM | [3] 48.8 µM | [6] 61.4 µM

Cc1cnc(NC(=O)C2=C(O)c3ccccc3S(=O)(=O)N2C)s1
inactive: [1] | [2] | [3] | [5] | [10] | [6] | [7] | [8]
active: [4] 100 µM

O=C(c1ccccc1)c1ccc(O)c(O)c1O
inactive: [1] | [2] | [5] | [10] | [6] | [7] | [8]
active: [4] 84.4 µM

CCCCCCCCCCC=CC#N
active: [2] 100 µM | [3] 100 µM | [5] 111 µM
inactive: [1] | [4] | [10] | [6] | [7] | [8]

COC(=O)/C=C\C(=O)O
inactive: [1] | [2] | [3] | [4] | [10] | [6] | [7] | [8]

CC(=O)C=CC1C(C)=CCC(C)C1(C)C (stereo unspecified)
inactive: [1] | [2] | [3] | [4] | [5] | [10] | [6] | [7] | [8]

CCN(CC)c1ccc(C(=O)c2ccccc2C(=O)O)c(O)c1
inactive: [1] | [2] | [3] | [4] | [5] | [10] | [6] | [7] | [8]

CCc1c(C(=O)O)c(=O)cnn1-c1ccc(Cl)cc1
inactive: [1] | [4] | [5] | [10] | [6] | [7]

CC(CC=O)c1ccccc1 (stereo unspecified)
active: [3] 71.7 µM | [4] 123 µM | [5] 131 µM
inactive: [1] | [2] | [10] | [6] | [7] | [8]

O=C(O)Cc1c(Cl)ccc(Cl)c1Cl
inactive: [1] | [2] | [3] | [4] | [5] | [10] | [6] | [7] | [8]

COCc1c(C(C)C)nc(C(C)C)c(/C=C/[C@@H](O)C[C@@H](O)CC(=O)O)c1-c1ccc(F)cc1
inactive: [1] | [2] | [3] | [4] | [10] | [6] | [7] | [8]

Cc1cc(C)c(C(=O)O)c(C)c1
inactive: [1] | [2] | [3] | [4] | [5] | [10] | [6] | [7] | [8]

Nc1ncn([C@@H]2O[C@H](CO)[C@@H](O)[C@H]2O)c(=O)n1
inactive: [2] | [3] | [4] | [5] | [10] | [6] | [7]
active: [1] 9.4 µM

CCO[Si](CCCN=C=O)(OCC)OCC
inactive: [1] | [3] | [4] | [5] | [10] | [6] | [7]
